{"source": "PubChem BioAssay (EPA / NIEHS)", "note": "Calls of active or inactive are those of the source. Rule for the calls: active = hit-call score of the fitted dose curve at least 0.9, where 1 is the maximum; inactive = score below 0.9.", "data": [{"assay": "IUF_NPC2-5_viability_120hr: Viability Assessment at 120 hours in the Leibniz Research Institute for Environmental Medicine (IUF) Neural Progenitor Cell Migration and Differentiation Assay (NPC2-5) (AID 2284312)", "experimental": "IUF_NPC2-5 is a cell-based, multiplexed assay that uses hNPC, a human primary neural progenitor cells, with measurements taken at 72 or 120 hours after chemical dosing in a 96-well plate. Human neural progenitor cells (hNPC) are generated from human fetal brain cortex at gestational week (GW) 16-19. In the neural progenitor cell migration and differentiation assay (NPC2-5), hNPCs grown as spheres are plated on an extracellular matrix and migrate and differentiate out of the sphere core. The processes radial glia migration, neuronal and oligodendrocyte migration as well as neuronal differentiation, neuronal morphology and oligodendrocyte differentiation are studied using automated phase contrast imaging and automated fluorescence imaging in combination with high content image analysis. In parallel, the cell viability is assessed using an alamar blue viability assay and the cytotoxicity using a lactate dehydrogenase dependent membrane integrity assay.IUF_NPC2-5_viability_120hr is one of 12 assay components measured from the IUF_NPC2-5 assay. It is designed to measure cell viability assessed as mitochondria-dependent reduction of resazurin to resorufin using the alamar blue viability assay. The viability is measured as a fluorescence signal (relative fluorescence unit) in a multiplate reader. Data from the IUF_NPC2-5_viability_120hr component was analyzed at the endpoint IUF-NPC2-5_viability_120hr in the positive analysis fitting direction relative to DMSO as the negative control and baseline of activity. Using a type of viability reporter, gain or loss-of-signal activity can be used to understand viability effects.\nCulture protocol: After the cell expansion period the cells are cultured for up to four weeks in which they are passaged every week as described in 3.6. Between one to three days after passaging spheres at a size of 0.3 mm are picked for the test method. For the assessment of neural progenitor cell migration and differentiation, the spheres are plated on poly-D-lysine/laminin coated 96-well flat bottom plates in differentiation medium (N2) to initiate migration and differentiation. Thereby one 0.3 mm big sphere is plated in the middle of a well. The differentiation medium consists of DMEM and Ham's F12 at a ratio of 3 to 1 supplemented with 1% N2 and 1% penicillin and streptomycin. Within 5 days NPCs radially migrate out of the sphere core and differentiate into radial glia cells (nestin positive), neurons (TUBB3 positive), oligodendrocytes (O4 positive) and astrocytes (GFAP positive). Cultivation during the test method is performed at 37C and 5% CO2 at a ph of 7.2-7.6.Exposure: 0.3 mm big hNPC are plated in the already prepared test conditions. Exposure starts at day 0 of differentiation and is continued over five days of differentiation until the experiment is terminated. Cells are fed with fresh medium at day 3 of differentiation. Therefore, half of the test condition solution (e.g. solvent control or compound dilution) is replaced by freshly prepared test condition solution.Test Method: Migration distance and cytotoxicity is determined after 72 hours based on brightfield images of each well. The assay is terminated by the assessment of cell viability and cytotoxicity as well as cell fixation after 120 h. Immunocytochemistry is performed for Hoechst positive nuclei, TUBB3 positive neurons and O4 positive oligodendrocytes. On the ICC images, migration after 120 hours, neuronal and oligodendrocyte number, neuronal morphology and neuron/oligodendrocyte specific migration is assessed. immunocytochemical staining (ICC) generates an image for each sphere. The plates are scanned using an automated high content imaging device and all nuclei and their positions are determined automatically based on their intensity and size. Images are imported to the Omnisphero software to run the image analysis that measures the following endpoints. The method is set up for 8 test conditions including 7 compound concentrations and one SC. […]", "values": [{"smiles": "CC(C)(C)C(O)(CCc1ccc(Cl)cc1)Cn1cncn1", "note": "(stereo not given)", "outcome": "inactive"}, {"smiles": "CC(C)COC(=O)c1ccccc1C(=O)OCC(C)C", "outcome": "inactive"}, {"smiles": "OCCOCCO", "outcome": "inactive"}, {"smiles": "[O-][Cl+]O", "outcome": "inactive"}, {"smiles": "CNC(=O)Oc1cccc2c1OC(C)(C)C2", "outcome": "inactive"}, {"smiles": "COP(=S)(OC)SCN1C(=O)c2ccccc2C1=O", "outcome": "inactive"}, {"smiles": "CCCCOC(=O)c1ccccc1C(=O)OCc1ccccc1", "outcome": "inactive"}, {"smiles": "O=P(OCCCl)(OCCCl)OCCCl", "outcome": "inactive"}, {"smiles": "COC(=O)Nc1nc2ccccc2[nH]1", "AC50": "12.5 µM (active)"}, {"smiles": "CCC[CH2][Sn]([Cl])([CH2]CCC)[CH2]CCC", "AC50": "0.393 µM (active)"}]}]}
